Results on five compounds are retold here after PubChem BioAssay (EPA / NIEHS).

Assay [1] is described as follows: ACEA_AR_agonist_AUC_viability: ACEA Biosciences xCELLigence Real-Time Cell Analysis on Androgen Receptor Agonism for Viability (AID 2283775).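 As to AC50: viability read 80 hours after compound addition.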 The essentials:
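Real-time impedance tracking of 22Rv1 growth, readings every 5 min for 5 h then hourly; area-under-curve viability endpoint at 80 hours, relative to DMSO. Compounds at eight concentrations, 1:4 steps, top 100 uM, n = 2.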

Assay [2] is described as follows: ACEA_AR_antagonist_AUC_viability: ACEA Biosciences xCELLigence Real-Time Cell Analysis on Androgen Receptor Antagonism for Viability (AID 2283776).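 Also: hits lower the growth signal relative to DMSO meaning cytotoxicity.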 In a few lines:
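22Rv1 human prostate cancer cells were seeded on electrode plates, monitored overnight, then exposed to eight 1:4 dilutions from 100 uM final. Impedance-based growth kinetics at 80 h gave an AUC viability endpoint normalized to DMSO.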

The target in assay [3] is AR (gene 367) (UniProt P10275). The assay can be described thus: ACEA_AR_agonist_80hr: ACEA Biosciences xCELLigence Real-Time Cell Analysis on Androgen Receptor Agonism for Proliferation (AID 2283783).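 Also: hits increase impedance growth signal above DMSO baseline.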 The essentials: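 Androgen-driven proliferation in 22Rv1 cells is tracked as electrical impedance, taken 80 h after continuous exposure to compound (eight concentrations, 1:4 steps, maximum 100 uM final). Activity is fitted in the positive direction with DMSO as baseline.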

The nature of assay [4]: STM_H9_NormalizedViability: Cytotoxicity Assessment at 120 hours in the Stemina devTOX quickPredict H9 human embryonic stem cell (hESC)-based Assay (AID 2283784). In a few lines:
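Pluripotent H9 hESCs were exposed, with chemical and media replaced every 24 h. Viability was read by CellTiter-Fluor fluorescence, background-corrected and normalized to the 0.1% DMSO neutral control per plate. Loss of signal was fitted.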

Assay [5] has as its target AR (gene 367) (UniProt P10275). In words: ACEA_AR_antagonist_80hr: ACEA Biosciences xCELLigence Real-Time Cell Analysis on Androgen Receptor Antagonism for Proliferation (AID 2283787).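 Also: hits lower the impedance growth signal relative to DMSO.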 The essentials: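 Growth-kinetic antagonist readout in 22Rv1 cells, taken 80 h after continuous compound exposure. Activity fitted as signal loss relative to DMSO negative control.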
Assay [6] in a line: ACEA_ER_AUC_viability: ACEA Biosciences xCELLigence Real-Time Cell Analysis on Estrogen Receptor Agonism for Viability (AID 2283782).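 Also: continuous compound exposure with impedance area under curve over 80 h; hit means loss of impedance signal meaning reduced cell growth or viability.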 The essentials: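 T-47D; phenol red-free RPMI1640 + 10% CS-FBS; 8 conc., 1:4 serial, max 100 uM final, ≤0.5% DMSO; n = 2; continuous exposure; impedance monitored to 80 h post-dose; AUC vs DMSO.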

Results filed as inconclusive are left out. Active and inactive are the calls of the source. The calls were made as follows: active = hit-call score of the fitted dose curve at least 0.9, where 1 is the maximum; inconclusive = response in the unintended direction; inactive = score below 0.9.

Chain of AR (gene 367) (P10275 whole entry, looked up): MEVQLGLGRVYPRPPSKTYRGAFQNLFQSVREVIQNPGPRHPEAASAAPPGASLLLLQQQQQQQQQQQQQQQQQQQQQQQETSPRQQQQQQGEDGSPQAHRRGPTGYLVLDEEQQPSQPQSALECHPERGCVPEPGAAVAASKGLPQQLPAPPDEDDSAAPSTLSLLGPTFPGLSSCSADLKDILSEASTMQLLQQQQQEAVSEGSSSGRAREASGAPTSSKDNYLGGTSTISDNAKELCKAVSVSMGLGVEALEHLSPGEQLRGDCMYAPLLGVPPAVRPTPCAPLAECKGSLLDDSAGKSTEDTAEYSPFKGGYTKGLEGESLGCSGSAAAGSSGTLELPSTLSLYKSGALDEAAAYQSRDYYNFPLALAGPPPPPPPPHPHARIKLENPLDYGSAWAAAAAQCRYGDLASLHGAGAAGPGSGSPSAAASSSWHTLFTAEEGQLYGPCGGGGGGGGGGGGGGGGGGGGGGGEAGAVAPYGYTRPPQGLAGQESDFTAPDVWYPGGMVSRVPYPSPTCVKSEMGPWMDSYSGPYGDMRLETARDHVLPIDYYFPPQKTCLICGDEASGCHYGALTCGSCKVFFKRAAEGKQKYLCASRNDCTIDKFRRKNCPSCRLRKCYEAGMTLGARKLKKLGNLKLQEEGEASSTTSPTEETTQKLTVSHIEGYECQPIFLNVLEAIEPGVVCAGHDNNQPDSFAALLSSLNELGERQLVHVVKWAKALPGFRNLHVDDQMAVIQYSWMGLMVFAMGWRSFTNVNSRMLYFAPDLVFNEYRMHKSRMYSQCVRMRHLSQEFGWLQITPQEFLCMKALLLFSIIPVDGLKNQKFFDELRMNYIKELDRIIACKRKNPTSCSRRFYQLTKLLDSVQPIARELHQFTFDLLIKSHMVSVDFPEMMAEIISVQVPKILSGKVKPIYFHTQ

Take `CCNc1nc(NC(C)C)nc(SC)n1`: the compound was classed as inactive in assay [1], in assay [2], in assay [3], in assay [4] and in assay [5].

For the compound `N#Cc1ccc(N(CC(N)=O)CC(F)(F)F)cc1C(F)(F)F`, in assay [6], the compound was called inactive.

What is called AC50 is the concentration at which the activity in the assay is half-maximal. As to `CC1=C2C[C@H]3[C@@H](CC=C4C[C@@H](O)CC[C@@]43C)[C@@H]2CC[C@]12O[C@@H]1C[C@H](C)CN[C@H]1[C@H]2C`, the outcome in assay [1], in assay [2], in assay [6] and in assay [4] was inactive. For the same compound, the AC50 in assay [5] is 80.8 µM (active).

As to `CCCCCCCCCC[N+](C)(C)CCCCCCCCCC`, the concentration at half-maximal activity (AC50) in assay [1] was 3.81 µM (active); in assay [2] it was 6.84 µM (active); in assay [6] it was 5.4 µM (active); in assay [4], 2.5 µM (active).

For `O=C(NC(=O)c1c(F)cccc1F)Nc1cc(Cl)c(OC(F)(F)C(F)F)c(Cl)c1`, the half-maximal activity concentration (AC50) is 50 µM (active) in assay [1], 42.2 µM (active) in assay [2] and 50 µM (active) in assay [5]. For the same compound, in assay [3], the compound was called inactive.
